# From PubChem BioAssay
# Tau filament bind – binds recombinant human tau filaments. recombinant tau filaments, thioflavin S fluorescence, 15 h; filaments grown with octadecylsulfate alongside compound. P10636. Potency, µM (titrated, usually from 57.1 µM). actives 2% (n = 71,000);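 further: actives lower thioflavin S fluorescence by blocking filaments or displacing dye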
#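 Quantitative HTS: thioflavine S signal from ODS-induced tau filaments, excited at 450 nm, emission 510 nm. Conditions: 1 uM tau, 30 uM ODS, 15 h at 37 C, pH 7.4.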
# Bst PK mod – alters activity of Bacillus stearothermophilus pyruvate kinase; AID 361; purified pyruvate kinase, luminescence ATP production; ribose 5-phosphate activator present at AC10; actives 1.2% (n = 51,000); Potency, µM; in the data active means potency below about 11 µM; inconclusive means mostly about 12 µM to 25 µM;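 the screen sought inhibitors and activators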
# DNA Pol III inh – DNA polymerase III holoenzyme inhibition; AID 603; Potency, µM (highest dose often 57.1 µM); reconstituted DNA polymerase III holoenzyme replication, biochemical; actives 0.25% (n = 71,000)
#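 Reconstituted *E. coli* holoenzyme (0.35 nM Pol III, 1 nM beta, 154 nM SSB, 2 nM primase) was preincubated with compound for 15 min at RT. Synthesis on 1.4 nM ssM13Gori ran 35 min, then was stopped with PicoGreen/EDTA and read as dsDNA fluorescence.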
# 15-hLO inh – inhibitors of human 15-lipoxygenase (ALOX15); Potency, µM (titrated, usually from 57.1 µM), actives largely listed as inhibitors; purified 15hLO-1, xylenol orange hydroperoxide absorbance; actives 1.4% (n = 74,000); P16050; further: nearly all actives have a fitted effect of over 55% in size
# Target sequence (P16050 whole entry, looked up): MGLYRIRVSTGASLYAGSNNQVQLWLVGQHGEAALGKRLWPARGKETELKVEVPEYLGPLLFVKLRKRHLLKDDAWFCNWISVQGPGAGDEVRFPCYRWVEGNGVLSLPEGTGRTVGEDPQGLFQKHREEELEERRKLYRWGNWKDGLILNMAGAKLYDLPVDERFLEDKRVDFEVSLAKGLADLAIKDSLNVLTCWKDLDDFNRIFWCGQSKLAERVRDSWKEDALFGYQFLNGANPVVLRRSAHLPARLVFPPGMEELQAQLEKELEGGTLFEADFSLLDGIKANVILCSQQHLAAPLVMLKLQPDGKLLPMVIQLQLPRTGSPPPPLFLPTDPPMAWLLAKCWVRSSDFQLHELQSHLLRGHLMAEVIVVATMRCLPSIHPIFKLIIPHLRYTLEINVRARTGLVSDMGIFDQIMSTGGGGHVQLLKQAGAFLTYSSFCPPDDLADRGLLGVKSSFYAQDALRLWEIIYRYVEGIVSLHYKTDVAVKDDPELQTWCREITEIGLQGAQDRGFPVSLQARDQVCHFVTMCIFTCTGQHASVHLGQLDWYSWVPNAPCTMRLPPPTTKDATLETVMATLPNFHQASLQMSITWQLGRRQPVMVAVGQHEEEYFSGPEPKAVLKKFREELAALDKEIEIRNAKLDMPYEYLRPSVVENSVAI
#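 Compounds were preincubated 15 min at room temperature with 40 nM purified human enzyme (25 mM Hepes pH 7.5, 0.01% Triton X-100); 50 uM arachidonic acid reacted 6 min. Fe-xylenol orange detection, 30 min, absorbance ratio 573/405 nm.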
# ERK AVP inh – vasopressin-driven ERK pathway inhibition | actives 0.99% (n = 72,000) | HEK293-V1b, vasopressin-stimulated pERK AlphaScreen | Potency, µM (titrated, usually from 57.5 µM), usual class: inhibitors | AID 995; further: nearly all actives have a fitted effect of over 55% in size
#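 Phosphorylated ERK1/2 detected via AlphaScreen bead proximity in lysates of V1b-expressing HEK293 cells given 25 nM vasopressin for 5 min after 30 min compound exposure (37 °C). AC50 from Hill equation; basal DMSO 0%, vasopressin 100%.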
# FLuc inh – firefly luciferase inhibition; purified firefly luciferase, luminescence, 8 min; Potency, µM (top dose mostly 57.1 µM), usual class: inhibitors; actives 2.2% (n = 72,000); further: nearly all actives have a fitted effect of over 40% in size
#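 Inhibition of light generation by firefly luciferase from ATP and luciferin was profiled with concentration-response curves per sample, ATP held at 10 uM within the enzyme's linear range. Plates were read by luminescence after an 8-minute ambient incubation.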
# Hits are given with their value; 0 = inactive; ? = inconclusive; - = no result shown; ! = not confirmed by another sample; [ ] = another dose, or the depositor's remark. In the library only some 6% were active in any assay of this set; here they are far more common. Unless noted, the call rests on the fitted dose curve; in most records, active means well fitted curve in the direction sought with a large enough effect; inconclusive means small, poorly fitted or top-dose-only effect, or another doubt; inactive means no such curve, though single readings can be large; an effect the other way counts as inactive or inconclusive.
SMILES,Tau filament bind,Bst PK mod,DNA Pol III inh,15-hLO inh,ERK AVP inh,FLuc inh
Brc1ccc(-c2nc(-c3ccccc3)no2)o1,0,0,0,0,0,13µM
CCOC(=O)c1sc(NC(=O)c2ccc(Br)o2)cc1C,0,6.4,0,?,0,5µM
CCCCOC(=O)c1cc2c(cn1)[nH]c1ccccc12,0,-,0,0,0,?
N=C(C[C@@H](O)COc1ccccc1-c1ccccc1)N1CCCCC1,0,-,0,0,0,0
COc1ccc(CNc2ncnc3ccc(-c4c(C)noc4C)cc23)c(OC)c1,0,-,0,0,?,0[2.29 µM]
c1cn(CCCNc2ncnc3nc[nH]c23)cn1,0,-,0,0,-,2.5µM
CCOC(=O)c1cc2c(=O)n3cccc(C)c3nc2n(CCc2ccccc2)c1=N,-,0,-,-,-,0
O=C(/C=C/c1ccccc1)c1ccc(O)cc1O,-,-,-,20µM,?,-
COc1ccccc1-c1cncnc1Nc1ccccc1,0,-,0,25µM,0,0[2.29 µM]
COc1ccc(-c2cc(C(=O)Nc3cnn(Cc4ccccc4C)c3)no2)cc1OC,0,0,0,0,0,0
CCCCCCOC(=O)C(C#N)c1nc2ccccc2nc1N1CCN(CC)CC1 (configuration not stated),1µM,0,0,0,0,0
COc1ccc(OC2C=CC(C#Cc3ccccc3)OC2CO)cc1 (configuration not stated),-,-,-,0[11.4 µM],0[11.5 µM],-
CCCCc1ccc(-c2ccc(C)cc2O)nc1,0,9.8,0,0,0,10µM
O=C1c2ccccc2C(=O)c2c(Nc3ccc4c5c(cccc35)C(=O)c3ccccc3-4)cccc21,0[11.4 µM],-,0[11.4 µM],0[11.4 µM],0[11.5 µM],0[11.4 µM]
CCCn1c(=N)c(C(=O)NCc2ccc3c(c2)OCO3)cc2c(=O)n3cccc(C)c3nc21,1.6µM,-,0,0,0,0
O=C(CS(=O)(=O)c1ccccc1)Nc1nc(-c2ccccc2)cs1,0,0,0,?,39.8µM,0
COc1ccc2[nH]cc(CCNc3cc(-c4ccccc4C(F)(F)F)ncn3)c2c1,0,-,0,16µM,0,0[2.29 µM]
c1ccc(-c2nnc3sc(-c4csc5c4CCCC5)nn23)cc1,0,0,0,15.8µM,0,0
CCCn1c(-c2ccc(F)cc2)nc2c(NCCCCN(C)C)nc(C)nc21,0,-,0,0,0,-
CCCC(=O)Nc1nc2ccc(OC)cc2s1,0,-,0,0,-,12.6µM
C[C@](O)(c1ccccc1)c1nccc2ccccc12,0[11.4 µM],-,0[11.4 µM],0[11.4 µM],0[11.5 µM],0[11.4 µM]
C=CC(=O)CC,0,-,0,0,0,-
COc1ccccc1CNc1nc(-c2ccc(N(C)C)cc2)nc2ccccc12,0,-,0,20µM,0,0[2.29 µM]
COc1ccccc1-c1nc(NCc2cnc(C)cn2)c2ccccc2n1,?,-,0,16µM,0,0[2.29 µM]
COc1ccc(-c2nc3cnc(Oc4cccc(Cl)c4)nc3n(CCC#N)c2=O)cc1,0,-,0,0,0,0[11.4 µM]
SMILES,Tau filament bind,Bst PK mod,DNA Pol III inh,15-hLO inh,ERK AVP inh,FLuc inh
O=S(=O)(NC1CCCCCC1)c1cccc2cccnc12,0,11,0,0,0,0
CCN1C(=S)SC(=O)C1=C1C=C(C)OC(C)=C1,3.16µM,0,0,0,0,0
CC(=O)n1c2ccccc2c2c(C#N)c(N3CCCCC3)sc21,0,0,0,0,0,0
CC(=O)[C@H](C(=N)C#N)C(=O)Nc1ccccc1,0[11.4 µM],-,0[11.4 µM],0[11.4 µM],0[11.5 µM],0[11.4 µM]
CC(=O)Nc1ccc(NC(=O)Cn2cnc3c(cnn3C(C)(C)C)c2=O)cc1,0,0,0,0,0,0
Clc1ccc(Cl)c(-c2nn3c(COc4ccccc4)nnc3s2)c1,0,0,0,10µM,0,0
CC(C)Cn1c(N)c(C(=O)COC(=O)c2ccc3c(c2)OCCO3)c(=O)n(C)c1=O,0,0,0,0,0,0
Cn1cccc1-c1nc2ccc(NC(=O)c3ccco3)cc2[nH]1,0,0,0,0,0,?
CNc1nn(-c2cccc(Cl)c2)nc1N,16µM,-,0,0,0,0
O=C(O)[C@H](Cc1ccccc1)N1Cc2ccccc2C1=O,0,-,0,?,-,0
O=C(N/N=C\c1ccc2c(c1)CCC2)c1ccccc1O,0[11.4 µM],-,0[11.4 µM],0[11.4 µM],?,3.16µM
Cc1cccc(CNc2nc(-c3cccc(NS(C)(=O)=O)c3)nc3ccccc23)c1,0,-,0,0,?,0[2.29 µM]
Cn1nnnc1SCc1csc(Nc2ccccc2)n1,0,0,0,0,0,0
COc1ccc(C(=O)NCc2nc3ccccc3[nH]2)cc1OC,0,-,0,0,-,0
Cc1cc(N2CCC(C)CC2)n2ncc(-c3ccccc3)c2n1,0,?,0,0,0,15.8µM
CCCn1c(-c2cccs2)nc2ccccc21,0,0,0,0,0,0
N#CCCn1c(=O)cnc2cnc(Oc3cccc(Cl)c3)nc21,0,-,0,0,0,0[11.4 µM]
NC(=O)c1sc2nccc(Nc3ccccc3)c2c1N,0,0,0,?,?,0
OC[C@@H]1O[C@@H](N2CCN([C@@H]3O[C@@H](CO)[C@@H](O)[C@H](O)[C@H]3O)CC2)[C@@H](O)[C@H](O)[C@H]1O,0[11.4 µM],-,0[11.4 µM],0[11.4 µM],0[11.5 µM],0[11.4 µM]
Cn1c(C(=O)Nc2ccc3c(c2)OCCO3)cc2sccc21,?,3.01,0,0,0,3.16µM
O=c1c2c3nc4ccccc4nc3n(/N=C/c3ccco3)c2ncn1CCC1=CCCCC1,7.94µM,-,0,0,?,0
CCOC(=O)c1cc(-c2ccco2)nc2c1c(C)nn2CCC#N,16µM,0,0,?,0,0
CCOc1ccc(C(=O)N2CCCN(C(=O)c3ccc(OCC)cc3)CC2)cc1,-,-,-,0,-,-
COCc1nnc(NC(=O)c2sc3ccccc3c2Cl)s1,0,0,0,0,0,20µM
CN(Cc1ccco1)c1nc(-c2ccccc2C(F)(F)F)nc2ccccc12,0,-,0,15.8µM,0,0[2.29 µM]
CCCn1nc(NC(=O)c2cccs2)c2cc3cc(OC)ccc3nc21,0,0,0,?,0,10µM
c1ccc(Nc2ncnc3ccc(-c4cccnc4)cc23)cc1,0,-,0,0,0,0[2.29 µM]
c1nc(NCCc2cnc[nH]2)c2[nH]cnc2n1,0[11.4 µM],-,0[11.4 µM],0[11.4 µM],0[11.5 µM],0[11.4 µM]
COc1ccc(C(=O)Nc2cccc(OC)c2)cc1,0,-,0,0,0,7.9µM
Cc1c(NC(=O)c2cc(-n3cnnc3)ccc2Cl)cccc1-c1nc2ccccc2o1,0,5.7,0,0,0,7.9µM
